In all, about 69,000 compounds went through this assay and about 8,600 (12%) showed an effect of 50% or more. The full list was thinned out, with strong results kept by preference.

Results on 54 molecules are retold here after ChEMBL document CHEMBL4513216, “Probing the Open Global Health Chemical Diversity Library for Multistage-Active Starting Points for Next-Generation Antimalarials” (ACS Infect Dis, 2020).

The test system of this test is Plasmodium berghei. The test is described as follows: Screen against P. berghei liver stage (PbLuc), transformed with Luciferase, at 10uM. Type of test: functional, HepG2. The settings on record: tested at 10 uM.
In the case of `CC(c1ccccc1Cl)N(C)Cc1nc2c(cnn2C)c(=O)[nH]1` (centres undefined), the INHIBITION was 16.165%.

As to `NC(=O)C1CCN(C(=O)c2ccn(-c3cccc(F)c3)n2)C1` (centres undefined), the INHIBITION turned out to be 23.5%.

Take `CCc1nc(C2CCCN(C(=O)c3ccncc3)C2)no1` (centres undefined): the INHIBITION came to -61.4%.

As for `CC(C)CCN(C(=O)c1nc(S(C)(=O)=O)n2ccccc12)C1CC1`, the INHIBITION is reported as 17.165%.

Take `Oc1nc(N2CCOCC2)nc2c1CCN(Cc1ccc(F)cc1)CC2`: the INHIBITION came out at 38.2%.

As for `Cc1nc(N(C)C)nc(C)c1NS(=O)(=O)c1ccc(OC(F)(F)F)cc1`, the INHIBITION was determined as -2.09%.

In the case of `CC(c1ccco1)N(C(=O)Cn1nc2n(c1=O)CCCCC2)C1CC1` (centres undefined), the INHIBITION is recorded as 5.94%.

For `NC(=O)c1cc(CC2CCCN(Cc3cnccn3)CC2)ncn1` (centres undefined), the INHIBITION was -0.232%.

In the case of `N#CC1Sc2nnc(-c3ccccc3Br)n2N=C1N` (centres undefined), the INHIBITION is 16.2%.

With `CN(C)C(=O)CN1C(=O)CO[C@@H]2CN(c3ccccn3)C[C@H]21`, the INHIBITION was 21.7%.

On to `O=C1CC(c2ccc(Cl)c(Cl)c2)c2c(n3ccsc3nc2=O)N1` (centres undefined), for which the INHIBITION was determined as 36.2%.

Turning to `Cc1ccc(N(C)S(=O)(=O)c2cc(C(=O)O)cs2)cc1`, the INHIBITION is 52.5%.

Regarding `CC(C)CCNC(=O)C1CCCN1C(=O)Nc1cccc(F)c1` (centres undefined), the INHIBITION is reported as -11.4%.

As to `O=C(NC[C@H]1OC[C@@H](NC2CCCCC2)[C@@H]1O)Nc1ccccc1`, the INHIBITION is on record as 26%.

`CNc1cc(C2CCCN(Cc3ccccc3OCC(=O)O)C2)ccn1` (centres undefined): the INHIBITION is 18.3%.

For the molecule `Cc1cccc(CN2CCC3(CCN(c4cccnc4)C3=O)C2)n1` (centres undefined), the INHIBITION is 58.8%.

For the molecule `Cc1ccc(=O)n(CC2(O)CCN(Cc3cnn(C)c3)CC2)n1`, the INHIBITION is given as -3.31%.

In the case of `COc1cccc(CNC(=O)c2nc3c(s2)CCN(C(C)=O)CC3)c1`, the INHIBITION worked out at 10.1%.

In the case of `CC(=O)N1CC2(CCCCN2Cc2ccc(Cl)cc2)Cc2ccccc21` (centres undefined), the INHIBITION amounted to 59%.

For `O=C(Cc1cccnc1)NC1CCCN(CCCc2ccccc2)C1` (centres undefined), the INHIBITION is 8.99%.

On to `CCn1nc(CNC(=O)C2CCCN(C(=O)COC)C2)c2ccccc21` (centres undefined), for which the INHIBITION was found to be 10.5%.

For the molecule `CNC(=O)c1ccc(NC(=O)NC(C)CCc2cccn2C)c(C)c1` (centres undefined), the INHIBITION is reported as 23.7%.

On to `CCCNC(=O)Nc1ncc(-c2cccnc2)s1`, for which the INHIBITION is reported as 15.5%.

Regarding `Cc1ccc(CN2CC[C@H]3[C@H](CO[C@H]3CN(C)C)C2)o1`, the INHIBITION was 13.1%.

For `CN(C)CCNC(=O)c1ccc(OC2CCN(CC3CC3)CC2)c(Cl)c1`, the INHIBITION is -73.6%.

Turning to `CC1CCN(C(=O)NCCc2cc(F)ccc2F)C1` (centres undefined), the INHIBITION is -21.2%.

Consider `CC(C)c1nccn1-c1cccc(C2CCCN(S(=O)(=O)N(C)C)C2)n1` (centres undefined), for which the INHIBITION is listed as 50.1%.

As for `COCC(=O)NCc1cc(=O)n2c(n1)CN(C)CCC2`, the INHIBITION was 59.3%.

As to `CCS(=O)(=O)N1CCCC2(CCCN2Cc2cccc(Cl)c2)C1` (centres undefined), the INHIBITION is recorded as -14.3%.

With `O=C(NCCn1ccnc1)N1CCN(Cc2cccnc2)CC1`, the INHIBITION came out at -33.7%.

As for `c1ccc([C@@H]2CN(Cc3ccncc3)C[C@H]2c2cc[nH]n2)cc1`, the INHIBITION is 27.2%.

Regarding `Cc1noc(C)c1CCC(=O)N1CCn2cccc2C1C` (centres undefined), the INHIBITION was -19.7%.

Take `Cc1ccc(-c2nnc(C(C)N3CCc4cncnc4C3)o2)cc1` (centres undefined): the INHIBITION worked out at 22.1%.

For `C=C(C)COc1cccc(CNC(COC)c2ccnn2C)c1` (centres undefined), the INHIBITION is 37.6%.

Regarding `Cc1cn([C@@H]2CC3(CCNCC3)OC[C@@]2(C)O)c(=O)[nH]c1=O`, the INHIBITION came out at 37.1%.

For `COc1ccc(C2CCCN2C(=O)NCCCn2ccnc2)cc1` (centres undefined), the INHIBITION is given as 54.45%.

In the case of `COCC1CCN(C(C(=O)O)c2c(F)cccc2OC(C)C)CC1` (centres undefined), the INHIBITION stood at 35.1%.

On to `CCn1nc(C)cc1C(=O)NCc1cc(N(C)C)nc2ccccc12`, for which the INHIBITION turned out to be 54.4%.

For `CN1CCCC(CCC(=O)N2CCc3c(nc(CC4CC4)[nH]c3=O)C2)C1` (centres undefined), the INHIBITION is 49.3%.

As for `COC(=O)CC1CCCCN1CC(=O)NCCc1ccc(F)cc1` (centres undefined), the INHIBITION amounted to 38.5%.

Turning to `CSc1ccc(S(=O)(=O)N2CCCCC2CCNC(C)=O)cc1` (centres undefined), the INHIBITION was determined as 11.8%.

For the molecule `COCCN1CCOCC12CCN(C(=O)c1c[nH]c3ccccc13)CC2`, the INHIBITION stood at 57.9%.

As to `COCC(=O)N1CCCC1c1cccc(Nc2ncc(C)s2)n1` (centres undefined), the INHIBITION is reported as 42.4%.

Regarding `CC(=O)N(C)c1nc(CN2CCN(c3nccs3)CC2)cs1`, the INHIBITION was 38.3%.

On to `CCOc1cccc(C(=O)NCCC(=O)NCc2ccncc2)c1`, for which the INHIBITION came out at -5.78%.

Regarding `NCCO[C@H]1C[C@@H](O)C12CCN(Cc1c(F)cccc1F)CC2`, the INHIBITION amounted to 52.2%.

Consider `Cc1nn(C)c(C)c1CN1CCCC(c2ccc(C(=O)O)cc2)C1` (centres undefined), for which the INHIBITION came out at 6.88%.

On to `CC(C(=O)N1CCc2ccccc2C1)N(C)Cc1cscn1` (centres undefined), for which the INHIBITION is recorded as 32.9%.

In the case of `Cc1ccc(CNC(=O)COc2ccc3c(c2)OCC3O)cc1` (centres undefined), the INHIBITION came out at 0.266%.

Take `O=C(NCCCN1CCc2ccccc2C1)c1ccccc1Cl`: the INHIBITION is -7.31%.

With `COCCNc1cc(-c2ccccc2C(N)=O)c2cc[nH]c2n1`, the INHIBITION was determined as 60.3%.

As for `CCn1cc(CN2CCCN(C(=O)CCn3cc(C)cn3)CC2)cn1`, the INHIBITION came out at 52.5%.

As to `O=C1CC(C(=O)NCCN2CCOC2=O)c2cc(F)ccc2N1` (centres undefined), the INHIBITION is listed as 36.4%.

Consider `COc1ccc(Cn2cc(C(=O)N(C)Cc3cnccn3)nn2)cc1`, for which the INHIBITION turned out to be 21.5%.
